# An excerpt weighted towards active compounds, which were near 0.27% of everything screened.
# BCR signal inh – chronic active BCR signaling inhibition; ABC-DLBCL IkBa-CBG/CBR reporter, luminescence ratio, 4 h; Potency, µM (titrated, usually from 46.1 µM), for inactives: at the top dose activity change, negative = inhibition, most hits filed as inhibitors; hit rate 0.05% among 340,000; AID 493014; active = well fitted inhibition curve with a large enough effect in the signal ratio, with a control signal flat, not every such curve was filed as active; inconclusive = small, poorly fitted or top-dose-only effect, or effect the other way, or a change in a side signal; the % refers to the signal ratio;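 note: plate controls were basal doxycycline-induced cells for no effect and cells given 10 µM MG132 for full effect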
#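 Doxycycline induced both beetle luciferases in TMD8 lymphoma cells; IKK-driven degradation limits the IkappaBalpha-fused green signal, while red luminescence normalises for cell number and nonspecific effects. Compounds tested up to 46 uM, 4 hrs.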
# MBNL1 CUG block – MBNL1-poly(CUG) RNA binding inhibition; Q9NR56; TR-FRET MBNL1-His/biotin-(CUG)12 binding, 665/545 ratio; Potency, µM (doses to about 57.5 µM), for the others: at the highest dose activity change, negative = inhibition, hits mostly inhibitors; hit rate 0.036% among 280,000; active = well fitted inhibition curve with a large enough effect in the signal ratio, with a control signal flat, not every such curve was filed as active; inconclusive = small, poorly fitted or top-dose-only effect, or effect the other way, or a change in a side signal; inactive = no such curve, though single readings can be large or run the other way; the % refers to the signal ratio
#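 MBNL1-His + Biotin-(CUG)12, cpd titration 92 nM–58 uM; Tb anti-His Ab 0.055 ng/ul, SA-XL665 5 nM (final); 60 min RT; ratiometric 665/545 nm, Ex 340 nm; normalized to buffer and full-complex controls.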
# B2AR arrestin – recruits beta-arrestin to the human beta2-adrenergic receptor; P07550; beta-arrestin recruitment to beta2AR, cell-based reporter; Potency, µM (top dose mostly 46.1 µM), without a hit: at the highest dose activation, most hits filed as activators; hit rate 0.02% among 330,000;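 note: 0% = DMSO controls and full agonism = EC100 isoproterenol or metaproterenol; nearly all actives have a fitted effect of over 65% in size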
# Tb PFK block – T. brucei PFK enzyme inhibition. hit rate 0.17% among 330,000. Potency, µM (highest dose often 57.5 µM), without a hit: at the highest dose activity, negative = inhibition, hits mostly inhibitors. T. brucei PFK, ADP-Glo luminescence. AID 485367;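 note: 0% = uninhibited 1x PFK enzyme wells and -100% = no-enzyme wells; nearly all actives have a fitted effect of over 60% in size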
# Target sequence (O15648 whole entry, looked up): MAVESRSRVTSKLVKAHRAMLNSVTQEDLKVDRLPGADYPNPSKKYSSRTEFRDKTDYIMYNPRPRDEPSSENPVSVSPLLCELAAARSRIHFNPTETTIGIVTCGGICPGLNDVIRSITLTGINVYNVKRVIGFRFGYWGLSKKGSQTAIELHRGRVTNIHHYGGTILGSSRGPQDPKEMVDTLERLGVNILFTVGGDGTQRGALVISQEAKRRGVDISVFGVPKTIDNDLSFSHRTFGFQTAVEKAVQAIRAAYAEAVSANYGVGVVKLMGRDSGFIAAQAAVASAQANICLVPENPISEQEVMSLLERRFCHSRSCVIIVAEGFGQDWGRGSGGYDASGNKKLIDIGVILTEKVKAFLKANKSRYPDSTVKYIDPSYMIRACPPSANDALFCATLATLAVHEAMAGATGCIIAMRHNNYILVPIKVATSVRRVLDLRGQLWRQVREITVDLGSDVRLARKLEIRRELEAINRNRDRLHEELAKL
#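 ADP-Glo luminescence quantified ADP after 45 min at room temperature, with 1.25 nM T. brucei PFK, 0.1 mM ATP and 0.5 mM fructose-6-phosphate in pH 8.0 TEA buffer. qHTS titrations up to 57 µM; curves classified by quality.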
# The depositor's hits bear a star; ? = inconclusive; · = not tested or not shown; [ ] = dose if it differs, or a comment. Unless noted, calls come from the whole dose curve; as a rule, active = well fitted curve in the direction sought with a large enough effect; inconclusive = small, poorly fitted or top-dose-only effect, or another doubt; inactive = no such curve, though single readings can be large; an effect the other way counts as inactive or inconclusive. Unless noted, % is set by controls: 0 for no effect and ±100 for the full control effect; potency is the fitted concentration of half-maximal effect.
SMILES,BCR signal inh,MBNL1 CUG block,B2AR arrestin,Tb PFK block
CC(C)c1cc(O)c(-c2ccccc2)c(=O)n1-c1ccc(Cl)cc1,?,-7%,0%,3%
Cc1ccccc1SCC(=O)Nc1cc(C(F)(F)F)ccc1N1CCOCC1,26%,·,0%,-13%
O=C(NCCc1ccccc1)c1ccc(Cl)c(S(=O)(=O)N2CCOCC2)c1,1%,0%,0%,1%
CCC(NC(C)C)C(O)c1ccc(O)c(O)c1 (stereo not given),-19%,-6%,3.2µM*,-6%
COC(=O)c1ccccc1NS(=O)(=O)c1ccc(O)c(C(=O)O)c1,3%,-1%,0%,38µM*
COC(=O)c1ccccc1NS(=O)(=O)c1ccc(F)cc1,6%,-3%,0%,-1%
O=C(c1ccc(F)cc1)N1CCC(C(=O)N2CCN(S(=O)(=O)c3cccc([N+](=O)[O-])c3)CC2)CC1,9%,·,-1%,0%
CCN(CC)c1ccc(/C=C2\C(=N)N3N=C(CC(=O)N4CCOCC4)SC3=NC2=O)cc1,-9%,25%,-1%,-2%
O=c1cc(-c2cccc(F)c2)[nH]c2ccccc12,21µM*,31%,0%,6%
Cc1ccc(NC(=O)CN2C(=O)N/C(=C/c3cc(C)n(-c4ccc(C(=O)O)cc4)c3C)C2=O)cc1,1%,?,0%,-8%
CCCN1C2=NCCN2c2ccccc21,-1%,9%,0%,5%
S=C(NCc1cccc(Cl)c1)NCc1ccco1,4%,-4%,0%,-16%
C=CCn1c(SCC(=O)N2CCOCC2)nnc1C(C)NC(=O)c1ccccc1 (stereo not given),?,-6%,0%,-7%
O=C(/C=C/c1ccc(O)c(O)c1)O[C@H](Cc1ccc(O)c(O)c1)C(=O)O,10%,2%,0%,17µM*
CC1NC(=O)NC1CCCCCC(=O)NCCc1ccccc1 (stereo not given),?,0.45µM*,-1%,0%
COc1ccc(C2=Nn3c(nnc3-c3ccccc3OC)SC2)cc1OC1CCOC1 (stereo not given),8.2µM*,·,4%,3%
CCCN1C(=O)/C(=C/c2ccc(C)o2)NC1=S,17%,9%,0%,?
OC12ONC(c3ccccn3)C1N1CCC2CC1 (stereo not given),?,12%,18µM*,-9%
Cc1cn2nc(N)c3ccccc3c2n1,2%,-8%,-1%,22%
CCCC(=O)C1=C(c2ccc(C)cc2)N(C(=O)CCC)n2cnnc2S1,20µM*,·,·,·
COc1ccc(-c2ccc(CCC(=O)O)n2-c2ccccc2O)cc1,16µM*,6%,0%,0%
CC1=CC(C)(C)N2C(=O)C(=O)c3cc(OC(=O)c4ccco4)cc1c32,11µM*,4%,0%,-2%
CCOc1ccc(NC(=O)CN2C(=O)NC(CCc3ccccc3)C2=O)cc1OCC (stereo not given),0%,·,0%,0%
Cc1[nH]c(=O)[nH]c1C(=O)CCCCC(=O)OCC(=O)Nc1ccccn1,-7%,0.045µM*,0%,-4%
Cc1cccc(C)c1NC(=O)CCCCCC1NC(=O)NC1C (stereo not given),9%,0.71µM*,0%,1%
SMILES,BCR signal inh,MBNL1 CUG block,B2AR arrestin,Tb PFK block
COc1cc(/C=C/[N+](=O)[O-])ccc1O,21µM*,11%,0%,23%
Cc1cc(NC(=O)Nc2cccc(Cl)c2)n(-c2ccccc2)n1,9%,-10%,0%,-15%
O=C(O)C(O)c1ccco1 (stereo not given),-3%,·,0%,4.8µM*
CN1CCN(C(=O)CCCOc2cc(=O)n(C)c3ccccc23)CC1,26µM*,0%,0%,-5%
COc1cc(/C=N/NC(=O)c2[nH]nc3c2CCc2ccccc2-3)ccc1O,21µM*,-6%,-1%,-2%
O=c1cnn(-c2ccc(Cl)cc2Cl)c(-c2ccccc2)c1,?,18%,0%,1%
O=C1CCCC(=O)N1c1ccc(F)cc1,1%,-3%,0%,-2%
COCCNC(=S)N/N=C(\C)CCc1ccc2c(c1)OCO2,20µM*,-1%,?,-9%
CC/C(C)=N\NC(=O)CNC(=O)c1ccc(Cl)cc1Cl,13µM*,-1%,0%,-6%
O=C(COC(=O)c1cc(S(=O)(=O)N2CCc3ccccc3C2)ccc1Cl)NCc1ccco1,28%,-5%,-1%,-18%
O=C(O)CCN1C(=O)c2ccc(NC(=O)CSCc3ccccc3)cc2C1=O,?,12%,-2%,4%

# Source: PubChem BioAssay
